Bioassay records (PubChem BioAssay)
In the library only some 3.3% were active in any assay of this set; here they are far more common.
NS1 inh: influenza NS1 inhibition; Potency, µM (top dose mostly 46.1 µM), without a hit: at the top dose activity, positive = more growth; actives 0.4% (n = 270,000); calls by dose curve; note: actives are rising curves; nearly all actives have a fitted effect of over 50% in size
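In this qHTS, NS1 from influenza A is expressed in budding yeast, where it slows growth. Cells are switched from glucose to 2% galactose medium (pH 6.0, -URA), treated with compound, and growth recovery is read at OD600.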
Sm TGR inh: S. mansoni TGR enzyme inhibition | Q962Y6 | purified TGR, DTNB reduction, TNB absorbance 405 nm | Potency, µM (titrated, usually from 114 µM), for inactives: at the highest dose activity change, negative = inhibition, actives largely listed as inhibitors | actives 3% (n = 360,000); note: % is set by controls: 0 for no effect and ±100 for the full control effect; nearly all actives have a fitted effect of over 60% in size
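Kinetic colorimetric format: TGR-catalysed, NADPH-driven DTNB reduction monitored via TNB absorbance. Enzyme dispensed at 20 nM; compound exposure 15 min at room temperature before reaction start.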
RE007 growth inh: less growth of the S. pombe RE007 Vpr strain. S. pombe RE007 Vpr strain, BacTiter-Glo ATP luminescence, 24 h. Potency, µM (titrated, usually from 92.2 µM), for inactives: at the top dose activity change, negative = less growth, usual class: inhibitors. actives 0.21% (n = 360,000); active = well fitted falling curve with a large enough effect; inconclusive = small, poorly fitted or top-dose-only effect; inactive = no such curve, though single readings can be large or run the other way; note: % is set by controls: 0 for no effect and ±100 for the full control effect; nearly all actives have a fitted effect of over 50% in size
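Fission yeast strain RE007, carrying one chromosomally integrated HIV-1 vpr copy, was seeded at OD 0.01 in PMG+AL medium with 23 nL pinned compound. After 24 h at 30 °C and 99% humidity, viability was read by BacTiter-Glo luminescence.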
SARS PLpro yeast: SARS-CoV PLP inhibition in yeast; S. cerevisiae expressing SARS-CoV PLpro, growth rescue; Potency, µM (highest dose often 32.9 µM), for the others: top-dose activity, positive = growth rescue, hits mostly activators; actives 0.19% (n = 330,000); AID 485353; calls by dose curve; note: 0% is about no effect; nearly all actives have a fitted effect of over 55% in size
LmPK inh: inhibitors of Leishmania mexicana pyruvate kinase; purified LmPK, Kinase-Glo ATP luminescence, 1 h; actives 0.37% (n = 290,000); Q27686; Potency, µM (highest dose often 57.5 µM), for the others: at the highest dose activity change, negative = inhibition, actives largely listed as inhibitors; note: % is set by controls: 0 for no effect and ±100 for the full control effect
Target sequence (Q27686 whole entry, looked up): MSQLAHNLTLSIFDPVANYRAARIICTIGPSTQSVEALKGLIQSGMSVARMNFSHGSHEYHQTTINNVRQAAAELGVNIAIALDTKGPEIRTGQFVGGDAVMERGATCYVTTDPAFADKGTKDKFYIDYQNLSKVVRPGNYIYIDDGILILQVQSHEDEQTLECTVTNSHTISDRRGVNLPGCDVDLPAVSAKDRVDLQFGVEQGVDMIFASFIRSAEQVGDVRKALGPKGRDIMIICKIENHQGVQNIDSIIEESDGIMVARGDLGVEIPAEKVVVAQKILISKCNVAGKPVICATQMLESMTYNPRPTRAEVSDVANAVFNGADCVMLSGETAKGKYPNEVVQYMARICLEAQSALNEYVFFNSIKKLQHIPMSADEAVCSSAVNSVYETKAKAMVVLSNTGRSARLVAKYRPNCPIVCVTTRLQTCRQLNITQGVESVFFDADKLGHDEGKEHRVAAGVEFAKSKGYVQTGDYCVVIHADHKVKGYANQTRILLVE
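Kinase-Glo luminescence read after 1 h RT reaction of 0.1 nM LmPK with 0.5 mM PEP and 0.1 mM ADP. Activity scaled between uninhibited and enzyme-free controls.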
Tb PYK inh: inhibitors of Trypanosoma brucei pyruvate kinase. TbPYK enzyme, Kinase-Glo Plus ATP luminescence, 45 min. Potency, µM (highest dose often 76.8 µM), inactives show at the highest dose activity, negative = inhibition, actives largely listed as inhibitors. Q57TT1. actives 0.12% (n = 410,000); note: % is set by controls: 0 for no effect and ±100 for the full control effect; nearly all actives have a fitted effect of over 50% in size
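Luminescent Kinase-Glo Plus end-point after 45 min room-temperature reaction of T. brucei pyruvate kinase started with 130 uM ADP (final). Buffer TEA 50 mM pH 7.2 with KCl, MgCl2, BSA, Tween-20; titration-based qHTS with fitted concentration-effect curves.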
Numbers without * were called inactive; ? = inconclusive; / = no result shown; [ ] = another dose, or the depositor's remark. Unless noted, calls come from the whole dose curve; as a rule, active = well fitted curve in the direction sought with a large enough effect; inconclusive = small, poorly fitted or top-dose-only effect, or another doubt; inactive = no such curve, though single readings can be large; an effect the other way counts as inactive or inconclusive. Potency is the fitted concentration of half-maximal effect.

SMILES	NS1 inh	Sm TGR inh	RE007 growth inh	SARS PLpro yeast	LmPK inh	Tb PYK inh
CCN1C(=O)N[C@@H](CCc2ccccc2)[C@@H](C(=O)OC)[C@H]1C	-6%	2.2µM*	2%	-1%	-7%[11.5 µM]	0%
C/C(CCC(=O)OC[C@H]1O[C@H](C#Cc2ccccc2)C=C[C@@H]1Oc1ccc(C)cc1)=N\O[C@@H](C)CN1CCCCc2nc(C)c(C)cc21	0%	35µM*	/	-6%	4%	/
Cc1ccc(CCNC(=O)C2CCC(=O)N(Cc3ccccc3F)C2)o1 (configuration not stated)	4%	45µM*	-2%	-1%	4%	-10%
CCOc1ccc(C(=O)CC(C(=O)O)N2CCN(Cc3ccccc3)CC2)cc1 (configuration not stated)	/	7.9µM*	-5%	3%	/	-13%
Cc1c(C(=O)NC(C)c2ccccc2)sc2ncnc(N(C)C3CCCCC3)c12 (configuration not stated)	/	12%	/	/	/	-1%
COc1ccc(Nc2c3c(nc4ccc(NC(=O)/C=C/c5cccc(OC)c5OC)cc24)CCCC3)cc1OC	/	1%	/	/	/	-7%
CN(C)S(=O)(=O)N1C(=O)c2ccccc2C1=O	1%	0%	3%	0%	28µM*	0%
CCC(C(=O)NCc1ccco1)N(C(=O)CNS(=O)(=O)c1ccccc1)c1ccc(F)cc1 (configuration not stated)	3%	6%	-3%	-1%	-2%	-1%
O=[N+]([O-])c1cnc2nc(-c3ccncc3)nn2c1O	/	-1%	?	-8%	13µM*	-11%
O=C1N=C(c2ccccc2)S/C1=C\c1cccs1	-2%	4µM*	-25%	2%	0%	7.9µM*
NC(=O)Nc1cc(-c2cccc(F)c2)sc1C(=O)N[C@H]1CCCNC1	/	/	/	/	/	0%
CCOc1ccccc1C(=O)N1CCCCC1CCN1CCOCC1 (configuration not stated)	/	0%	/	/	/	21%
CCOc1ccc(-n2c(-c3ccco3)n[nH]c2=S)cc1	-2%	5%	4%	6%	?	?
Cc1ccc(S(=O)(=O)Cc2nc(-c3ccc(C(=O)NCCCOC(C)C)cc3)oc2C)cc1	/	-35%	/	/	/	6%
CN=C(N)/N=C(\N)Nc1cc2ccccc2c2ccccc12	3%	/	/	/	/	/
N#Cc1nc(COc2ccccc2Cl)oc1NCc1ccco1	-50%	22µM*	16%	-1%	0%	5%
CCC(C)(C)n1nnnc1C(c1ccc(O)c(OC)c1)N1CCc2ccccc2C1 (configuration not stated)	4%	0.25µM*	0%	-4%	4%	-48%
C[C@@H]1C(SC2Cn3cnc[n+]3C2)=C(C(=O)[O-])N2C(=O)[C@H]([C@@H](C)O)[C@@H]12 (some centres not stated)	/	/	/	/	/	2%
CC(c1ccccc1)C1CC(=O)N(Cc2ccco2)C1=O (configuration not stated)	2%	7.1µM*	11%	-1%	5%	?
O=C(NCCc1ccccc1Cl)c1cc2ccccn2n1	/	-4%	/	/	/	1%[15.4 µM]
O=C(/C=C/c1ccc(O)cc1)c1ccccc1	-58%	-19%	50µM*	-2%	13µM*	?
O=C(COC(=O)c1cccs1)c1ccccc1	-5%	0%	?	9%	14µM*	-6%
CCOc1ccc(N(CC(=O)Nc2ccccc2C(=O)NCc2ccco2)S(C)(=O)=O)cc1	-10%	3%	12%	2%	9%	1%
O=C1N=C(N2CCN(c3ccccc3)CC2)S/C1=C/c1cccs1	9%	0%	5%	-17%	2%	0%
CC(=O)Nc1ccc(N=NN2CCOCC2)cc1	/	8.9µM*	12%	11µM*	-1%	-17%
SMILES	NS1 inh	Sm TGR inh	RE007 growth inh	SARS PLpro yeast	LmPK inh	Tb PYK inh
COc1ccc(NC(=O)CCc2c(C)nc3c(c2C)c(=O)n(C)c(=O)n3C)c(OC)c1	/	7%	/	/	/	1%
O=C1[C@@H]2[C@H](C(=O)N1Cc1ccco1)[C@H]1C=C[C@@H]2C1	4%	50µM*	12%	-2%	0%	-4%
Cn1cccc1CC(=O)N/N=C/C=C/c1ccco1	?	11µM*	-9%	9%	4%	-8%
S=c1[nH]nc(-c2ccc3ccccc3n2)n1-c1ccccc1Cl	9%	0%	-17%	?	28µM*	-11%
Cc1cccc(C(=O)NC(=S)NNC(=O)c2ccccc2Cl)c1	-80%	-5%	-46%	-42%	0%	-29%
CC(=O)c1cccc(NC(=O)c2cc(-c3ccc(Cl)s3)nc3ccccc23)c1	/	0%	/	/	/	0%
CCOC(=O)c1nc(S(C)(=O)=O)ncc1Cl	-41%	8.9µM*	-1%	-23%	4%	-6%
Oc1cc2c(cc1C(c1ccc(Cl)c(Cl)c1)N1CCCC1)OCO2 (configuration not stated)	24%	0.5µM*	?	-3%	4%	?
COc1ccc(CC(=O)Nc2ccc(C#N)c(Cl)c2)cc1S(=O)(=O)N1CCOCC1	12%	13µM*	-18%	-4%	-10%	-12%
CCN(C(=O)COC(=O)/C=C/c1ccco1)c1c(N)n(Cc2ccccc2)c(=O)[nH]c1=O	/	20µM*	-2%	1%	/	1%
N#CC(C#N)=C(C#N)c1ccc(Nc2ccccc2)cc1	-74%	2.8µM*	18%	-7%	-27%	-5%
CCN1CCN(c2cc(C)c3cc(NC(=O)/C=C/c4cccc(Cl)c4)ccc3n2)CC1	/	7%	/	/	/	1%
NS(=O)(=O)c1ccc(-c2ccc(/C=C3\NC(=S)NC3=O)o2)cc1	-10%	8.9µM*	-25%	9%	-2%	?
COc1ccccc1C1c2c(-c3ccc(Cl)cc3)n[nH]c2C(=O)N1c1ccc(C)cc1 (configuration not stated)	/	2%	/	/	/	-8%
Cc1sc2nc3ccc(NCc4ccco4)nn3c(=O)c2c1C	-32%	35µM*	-5%	-25%	-4%	-11%
Cn1c(=O)c2c(nc(CN3CCOCC3)n2CCN2CCOCC2)n(C)c1=O	-3%	-4%	1%	3%	-9%	2%
Nc1ncnc2c1ncn2[C@@H]1O[C@H](COP(=O)(O)OP(=O)(O)OP(=O)(O)OP(=O)(O)OC[C@@H]2O[C@H](n3cnc4c(N)ncnc43)[C@@H](O)[C@@H]2O)[C@H](O)[C@H]1O	1%	/	/	/	/	/
C[N+]1(C)CCC(OC(=O)CC(O)(c2ccccc2)C2CCCC2)C1 (configuration not stated)	/	/	/	/	/	-9%
CC(C)COc1ccc(C(=O)CCN2CCCCC2)cc1	-18%	0.35µM*	?	-12%	-2%	-7%
O=C(O)/C=C(/CC(=O)O)C(=O)O	/	/	/	/	/	-2%
S=c1[nH]nc(CSCc2ccccc2Cl)n1-c1ccccc1	-62%	0%	6%[3.69 µM]	-9%	13µM*	/
